# Assay results from PubChem BioAssay (Tox21).
# Records with an inconclusive call do not appear. Where a call stands in place of a potency, no number is given. Activity calls are given as the source filed them. Unless noted, the call rests on the fitted dose curve; in most records, active means well fitted curve in the direction sought with a large enough effect in the repeat runs; inconclusive means weak or mixed curves; inactive means no such curve, though single readings can be large; an effect the other way counts as inactive or inconclusive.
# How the values were obtained:
# [1] = qHTS assay to identify small molecule agonists of the peroxisome proliferator-activated receptor delta (PPARd) signaling pathway - cell viability counter screen (AID 743211); further: nearly all actives have a fitted effect of over 55% in size; further: potency means the concentration at half of the fitted maximal effect
# How it was run: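 qHTS cell viability: PPARd-bla HEK293H; 17 h cpd, 37C; CellTiter-Glo, luminescence at 30 min RT.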
# [2] = target: Peroxisome proliferator-activated receptor delta (Homo sapiens) (UniProt Q03181); experiment: qHTS assay to identify small molecule agonists of the peroxisome proliferator-activated receptor delta (PPARd) signaling pathway (AID 743212; calls by dose curve)
# Chain of Peroxisome proliferator-activated receptor delta (Homo sapiens) (Q03181 whole entry, looked up): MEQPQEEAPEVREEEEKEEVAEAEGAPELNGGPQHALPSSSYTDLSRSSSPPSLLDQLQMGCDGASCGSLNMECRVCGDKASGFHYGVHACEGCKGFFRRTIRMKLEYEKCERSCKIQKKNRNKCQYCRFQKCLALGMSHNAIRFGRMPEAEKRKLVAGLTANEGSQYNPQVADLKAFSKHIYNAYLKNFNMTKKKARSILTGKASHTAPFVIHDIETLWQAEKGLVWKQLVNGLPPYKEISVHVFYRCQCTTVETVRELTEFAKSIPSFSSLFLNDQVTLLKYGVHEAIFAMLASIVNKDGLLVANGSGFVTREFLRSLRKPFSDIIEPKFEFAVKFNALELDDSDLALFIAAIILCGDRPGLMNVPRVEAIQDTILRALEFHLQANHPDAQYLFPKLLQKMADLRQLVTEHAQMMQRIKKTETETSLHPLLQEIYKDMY
# How it was run: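 HEK293H UAS-bla reporter cells, human PPARd system; compounds delivered in DMSO after 5 h plating, then at 37 C. Beta-lactamase FRET read, 2 h RT substrate step.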
# [3] = qHTS assay to identify small molecule antagonists of the peroxisome proliferator-activated receptor delta (PPARd) signaling pathway - cell viability counter screen (AID 743213); further: nearly all actives have a fitted effect of over 50% in size
# How it was run: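 PPARd-bla HEK293H cells were treated with compounds plus agonist L165041 (300 nM final) for 17 h at 37 C. Viability was then read in the same wells by CellTiter-Glo luminescence after 30 min at room temperature.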
# [4] = target: Peroxisome proliferator-activated receptor delta (Homo sapiens) (UniProt Q03181); experiment: qHTS assay to identify small molecule antagonists of the peroxisome proliferator-activated receptor delta (PPARd) signaling pathway (AID 743215; active means well fitted inhibition curve with a large enough effect in the signal ratio in the repeat runs, not every such curve was filed as active; the % refers to the signal ratio;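 further: cells stimulated with agonist L165041 at 300 nM final during compound exposure; series mostly up to about 62 µM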)
# How it was run: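 HEK293H UAS-bla, PPARd; agonist L165041 300 nM final with cpd in DMSO; 37 C 17 h; FRET substrate, RT 2 h; fluorescence intensity.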
# [5] = target: Bile acid receptor (Homo sapiens) (UniProt Q96RI1); experiment: qHTS assay to identify small molecule antagonists of the farnesoid-X-receptor (FXR) signaling pathway (AID 743217; active means well fitted inhibition curve with a large enough effect in the signal ratio in the repeat runs, not every such curve was filed as active; the % refers to the signal ratio; further: potency means the concentration at half of the fitted maximal effect)
# Chain of Bile acid receptor (Homo sapiens) (Q96RI1 whole entry, looked up): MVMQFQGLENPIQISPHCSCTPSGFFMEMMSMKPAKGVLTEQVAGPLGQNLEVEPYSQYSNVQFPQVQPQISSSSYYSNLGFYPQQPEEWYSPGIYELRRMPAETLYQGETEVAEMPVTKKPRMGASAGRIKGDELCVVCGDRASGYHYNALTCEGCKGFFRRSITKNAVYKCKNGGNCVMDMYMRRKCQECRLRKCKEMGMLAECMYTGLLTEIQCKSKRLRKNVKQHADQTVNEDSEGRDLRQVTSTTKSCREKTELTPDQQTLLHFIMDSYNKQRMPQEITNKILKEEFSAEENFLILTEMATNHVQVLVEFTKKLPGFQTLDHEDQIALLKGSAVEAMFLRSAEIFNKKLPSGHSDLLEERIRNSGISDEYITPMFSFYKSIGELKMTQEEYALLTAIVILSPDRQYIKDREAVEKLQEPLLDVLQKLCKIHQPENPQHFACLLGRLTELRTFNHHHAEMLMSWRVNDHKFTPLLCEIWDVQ
# How it was run: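 GeneBLAzer FXR-UAS-bla HEK 293T, CDCA-stimulated (50 uM final). Compound treatment 16 h, 37 °C. Detection: beta-lactamase cleavage of B/G FRET substrate, fluorescence.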
# [6] = qHTS assay to identify small molecule agonists of the farnesoid-X-receptor (FXR) signaling pathway - cell viability counter screen (AID 743218); further: nearly all actives have a fitted effect of over 45% in size
# How it was run: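 Parallel cytotoxicity test: compound-treated (16 h, 37 C) HEK 293T FXR-bla reporter cells were lysed with CellTiter-Glo and luminescence recorded.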
# [7] = target: Bile acid receptor (Homo sapiens) (UniProt Q96RI1); experiment: qHTS assay to identify small molecule agonists of the farnesoid-X-receptor (FXR) signaling pathway (AID 743220; active means well fitted activation curve with a large enough effect in the signal ratio in the repeat runs, not every such curve was filed as active; the % refers to the signal ratio)
# How it was run: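 Beta-lactamase reporter under UAS control in GeneBLAzer FXR HEK 293T cells (5000/well) measured with LiveBLAzer FRET substrate after 2 h at room temperature. Compound exposure lasted 16 h at 37C.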
# [8] = qHTS assay to identify small molecule antagonists of the farnesoid-X-receptor (FXR) signaling pathway - cell viability counter screen (AID 743221; active means well fitted cell-killing curve with a large enough effect in the repeat runs, not every such curve was filed as active; further: nearly all actives have a fitted effect of over 50% in size)
# How it was run: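 After a 5 h settling period, FXR-bla HEK 293T cells receive compound and chenodeoxycholic acid (50 uM final) and incubate 16 h at 37 C; CellTiter-Glo luminescence, read after 30 min at room temperature, reports cell viability.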
# [9] = target: Vitamin D3 receptor (Homo sapiens) (UniProt P11473); experiment: qHTS assay to identify small molecule agonists of the vitamin D receptor (VDR) signaling pathway (AID 743222; calls by dose curve)
# Chain of Vitamin D3 receptor (Homo sapiens) (P11473 whole entry, looked up): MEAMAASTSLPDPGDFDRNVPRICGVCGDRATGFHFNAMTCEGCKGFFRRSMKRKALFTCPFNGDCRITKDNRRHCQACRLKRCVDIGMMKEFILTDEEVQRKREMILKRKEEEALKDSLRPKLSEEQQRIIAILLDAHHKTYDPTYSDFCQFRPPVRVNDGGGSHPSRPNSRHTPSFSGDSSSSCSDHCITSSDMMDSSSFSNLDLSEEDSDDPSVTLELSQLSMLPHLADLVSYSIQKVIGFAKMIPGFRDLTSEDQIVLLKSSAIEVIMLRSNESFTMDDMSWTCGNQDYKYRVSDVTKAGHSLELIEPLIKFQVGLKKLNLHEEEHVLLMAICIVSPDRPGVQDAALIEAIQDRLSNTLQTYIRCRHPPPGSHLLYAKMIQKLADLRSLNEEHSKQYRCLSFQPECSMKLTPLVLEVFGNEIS
# How it was run: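 In VDR-bla cells, compound-induced beta-lactamase expression is quantified by FRET substrate fluorescence. Treatment lasts 16 h at 37C; substrate develops 2 h at room temperature.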
# [10] = target: Vitamin D3 receptor (Homo sapiens) (UniProt P11473); experiment: qHTS assay to identify small molecule antagonists of the vitamin D receptor (VDR) signaling pathway (AID 743223; active means well fitted inhibition curve with a large enough effect in the signal ratio in the repeat runs, not every such curve was filed as active; the % refers to the signal ratio)
# How it was run: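 Reporter line VDR-bla; stimulus 1alpha,25-(OH)2 vitamin D3, 3 nM final; compound co-addition, 16 h 37C/5% CO2; LiveBLAzer B/G substrate 2 h RT; fluorescence intensity.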
Structure (SMILES),Potency [1],outcome [2],outcome [3],outcome [4],Potency [5],Potency [6],outcome [7],outcome [8],outcome [9],outcome [10]
CC(C)CC(N(C)C)C1(c2ccc(Cl)cc2)CCC1 (configuration not stated),inactive,inactive,inactive,inactive,inactive,inactive,inactive,inactive,inactive,inactive
O=C(O)c1cccc(Cl)c1,inactive,inactive,inactive,inactive,inactive,inactive,inactive,inactive,inactive,inactive
COCC(=O)N(c1c(C)cccc1C)N1CCOC1=O,inactive,inactive,inactive,inactive,inactive,inactive,inactive,inactive,inactive,inactive
CCOC(=O)CP(=O)(OCC)OCC,inactive,inactive,inactive,inactive,inactive,inactive,inactive,inactive,,
CCNc1nc(NC(C)C)nc(OC)n1,inactive,inactive,inactive,inactive,inactive,inactive,inactive,inactive,,inactive
NC1=NC(=O)C(c2ccccc2)O1 (configuration not stated),inactive,inactive,inactive,inactive,inactive,inactive,inactive,,inactive,
N#CCCC#N,inactive,inactive,inactive,inactive,inactive,inactive,inactive,inactive,inactive,inactive
O=[N+]([O-])c1cccc(O)c1,inactive,inactive,inactive,inactive,inactive,inactive,inactive,inactive,inactive,inactive
CCCCOC(=O)c1ccccc1N,inactive,inactive,inactive,inactive,inactive,inactive,inactive,inactive,inactive,inactive
O=C1OC(=O)C2C1C1(Cl)C(Cl)=C(Cl)C2(Cl)C1(Cl)Cl (configuration not stated),inactive,inactive,inactive,inactive,inactive,inactive,inactive,inactive,inactive,
CCCCOP(=O)(O)OCCCC,inactive,inactive,inactive,inactive,inactive,inactive,inactive,inactive,,
Nc1ccccc1Cl,inactive,inactive,inactive,inactive,inactive,inactive,inactive,inactive,inactive,
CCOP(=O)(OCC)OP(=O)(OCC)OCC,inactive,inactive,inactive,inactive,inactive,inactive,inactive,inactive,,
ClC(Br)Br,inactive,inactive,inactive,inactive,inactive,inactive,inactive,inactive,,
CC(C)NCC(O)c1ccc(N)c(C#N)c1 (configuration not stated),inactive,inactive,inactive,inactive,inactive,,,,,
CCC(Cl)[N+](=O)[O-] (configuration not stated),inactive,inactive,inactive,inactive,inactive,inactive,inactive,inactive,inactive,inactive
CSc1ccc(C(=O)C(C)(C)N2CCOCC2)cc1,inactive,inactive,inactive,inactive,inactive,inactive,inactive,inactive,inactive,inactive
COc1cc(OC)nc(NC(=O)NS(=O)(=O)c2ncccc2OCC(F)(F)F)n1,inactive,inactive,inactive,inactive,inactive,inactive,inactive,inactive,inactive,inactive
CC1(C)COP(Oc2ccccc2)OC1,inactive,inactive,inactive,inactive,inactive,inactive,inactive,inactive,inactive,inactive
CCCSC(=O)Cl,inactive,inactive,inactive,inactive,inactive,inactive,inactive,inactive,,inactive
O=[N+]([O-])c1ccc2c3c(cccc13)CC2,inactive,inactive,inactive,inactive,inactive,inactive,inactive,inactive,inactive,inactive
CCCCCCI,inactive,inactive,inactive,inactive,inactive,inactive,inactive,inactive,,
O=C(Cc1ccccc1)OCc1ccccc1,inactive,inactive,inactive,inactive,inactive,inactive,inactive,inactive,inactive,inactive
N#CC(O)c1ccccc1 (configuration not stated),inactive,inactive,inactive,inactive,inactive,inactive,inactive,inactive,inactive,
CC1CCCCC1NC(=O)Nc1ccccc1 (configuration not stated),inactive,inactive,inactive,inactive,inactive,inactive,inactive,inactive,inactive,inactive
CC(=O)C(Cl)Cl,inactive,inactive,inactive,inactive,inactive,inactive,inactive,,,
CC1=C(C(=O)Nc2ccccc2)S(=O)(=O)CCO1,54.9 µM (active),,,,,,,,,

Structure (SMILES),Potency [1],outcome [2],outcome [3],outcome [4],Potency [5],Potency [6],outcome [7],outcome [8],outcome [9],outcome [10]
CNC(=O)Oc1ccc(N(C)C)c(C)c1,inactive,inactive,inactive,inactive,inactive,inactive,inactive,,,
CC(=O)CCc1ccc2c(c1)OCO2,inactive,inactive,inactive,inactive,inactive,inactive,inactive,inactive,,
CC(C=O)Cc1ccc2c(c1)OCO2 (configuration not stated),inactive,inactive,inactive,inactive,inactive,inactive,inactive,,inactive,
CNC(=O)Oc1ccccc1C1OCCO1,inactive,inactive,inactive,inactive,inactive,inactive,inactive,inactive,,inactive
Nc1n[nH]c(N)n1,inactive,inactive,inactive,inactive,inactive,inactive,inactive,inactive,inactive,inactive
CC(N)=S,inactive,inactive,inactive,inactive,inactive,inactive,inactive,inactive,inactive,inactive
COC(=O)C1=CCCN(C)C1,inactive,inactive,inactive,inactive,inactive,inactive,inactive,inactive,inactive,inactive
CCCCc1ccc(O)cc1,inactive,inactive,inactive,inactive,inactive,inactive,inactive,inactive,,
CC(C)COP(=O)(OCC(C)C)OCC(C)C,inactive,inactive,inactive,inactive,inactive,inactive,inactive,inactive,inactive,
COC(=O)C(C)Oc1ccc(Oc2ccc(Cl)cc2Cl)cc1 (configuration not stated),inactive,inactive,inactive,inactive,inactive,inactive,inactive,inactive,inactive,inactive
Cc1ccccc1CO[C@@H]1C[C@@]2(C(C)C)CC[C@]1(C)O2,inactive,inactive,inactive,inactive,,inactive,,,,inactive
Cc1nnc2n1-c1sc(CCC(=O)N3CCOCC3)cc1C(c1ccccc1Cl)=NC2,inactive,inactive,inactive,,inactive,inactive,,inactive,,
CC1COC2(c3ccccc3Cl)c3cc(Cl)ccc3NC(=O)CN12 (configuration not stated),inactive,inactive,inactive,inactive,,inactive,,inactive,inactive,inactive
CC(CCc1ccccc1)NC(C)C(O)c1ccc(O)cc1 (configuration not stated),inactive,inactive,inactive,,,inactive,,inactive,inactive,
O=C(Nc1ccccc1)N(Cc1ccc(Cl)cc1)C1CCCC1,inactive,inactive,inactive,,54.9 µM (active),,inactive,,,
CCN(CC)c1nc(C)cc(OP(=S)(OC)OC)n1,inactive,inactive,inactive,inactive,,,,inactive,inactive,
COC(=O)COc1ccc(Cl)cc1Cl,inactive,inactive,inactive,inactive,,inactive,,,inactive,inactive
ClC(Cl)Br,inactive,inactive,inactive,inactive,,inactive,,,inactive,
CC1(C)CON(Cc2ccccc2Cl)C1=O,inactive,inactive,inactive,inactive,,inactive,,inactive,inactive,inactive
c1cc2c(c(N3CCNCC3)c1)OCCO2,inactive,inactive,inactive,inactive,,inactive,,,inactive,inactive
CCC#N,inactive,inactive,inactive,,inactive,inactive,inactive,inactive,,inactive
C#C[C@]1(O)C=C[C@H]2[C@@H]3CCC4=CC(=O)CC[C@@H]4[C@H]3CC[C@@]21CC,inactive,inactive,inactive,,,inactive,,inactive,,
C[C@]12CC[C@H]3[C@@H](CCC4=CC(=O)CC[C@@]43C)[C@@H]1CC[C@@H]2C(=O)O,inactive,inactive,inactive,,inactive,inactive,inactive,inactive,inactive,
CCN(Cc1ccc(Cl)nc1)/C(=C/[N+](=O)[O-])NC,inactive,inactive,inactive,inactive,,inactive,,inactive,inactive,inactive
CCCCC(=O)Cl,inactive,inactive,,inactive,inactive,inactive,inactive,inactive,,
[Cl][Sn]([Cl])([Cl])[Cl],inactive,inactive,inactive,,,inactive,,inactive,inactive,
